Results taken from article PMC11062922 (Nature Chemical Biology, 2023).
Where two headings read alike, the source gives them in different places.

Legend:
STK4 = conditions: read-out: apparent Kd, n = 1
SYK = conditions: read-out: apparent Kd, n = 1
[1] = compound concentrations:100 nM and 1000 nM (sheet 'Lestaurtinib' of Supplementary Table 1),run:Lestaurtinib_02482_R1,Plate:MR011
[2] = compound concentrations:100 nM and 1000 nM (sheet 'Lestaurtinib' of Supplementary Table 1),run:Lestaurtinib_02482_R2,Plate:MR011
[3] = compound concentrations:100 nM and 1000 nM (sheet 'Lestaurtinib' of Supplementary Table 1),run:Lestaurtinib_02482_R3,Plate:MR011
[4] = compound concentrations:100 nM and 1000 nM (sheet 'Lestaurtinib' of Supplementary Table 1),run:Lestaurtinib_02487_R1,Plate:MR012
[5] = compound concentrations:100 nM and 1000 nM (sheet 'Lestaurtinib' of Supplementary Table 1),run:Lestaurtinib_02496_R1,Plate:MR013
[6] = compound concentrations:100 nM and 1000 nM (sheet 'Lestaurtinib' of Supplementary Table 1),run:Lestaurtinib_02566_R3,Plate:MR014
[7] = compound concentrations:100 nM and 1000 nM (sheet 'Lestaurtinib' of Supplementary Table 1),run:Lestaurtinib_02577_R3,Plate:MR016
[8] = compound concentrations:100 nM and 1000 nM (sheet 'Lestaurtinib' of Supplementary Table 1),run:Lestaurtinib_02584_R1,Plate:MR017
[9] = compound concentrations:100 nM and 1000 nM (sheet 'Lestaurtinib' of Supplementary Table 1),run:Lestaurtinib_02584_R3,Plate:MR017
[10] = compound concentrations:100 nM and 1000 nM (sheet 'Lestaurtinib' of Supplementary Table 1),run:Lestaurtinib_02601_R1,Plate:MR018
[11] = compound concentrations:100 nM and 1000 nM (sheet 'Lestaurtinib' of Supplementary Table 1),run:Lestaurtinib_02601_R2,Plate:MR018
[12] = compound concentrations:100 nM and 1000 nM (sheet 'Lestaurtinib' of Supplementary Table 1),run:Lestaurtinib_02601_R3,Plate:MR018
[13] = compound concentrations:100 nM and 1000 nM (sheet 'Lestaurtinib' of Supplementary Table 1),run:Lestaurtinib_02606_R1,Plate:MR019
[14] = compound concentrations:100 nM and 1000 nM (sheet 'Lestaurtinib' of Supplementary Table 1),run:Lestaurtinib_02606_R2,Plate:MR019
[15] = compound concentrations:100 nM and 1000 nM (sheet 'Lestaurtinib' of Supplementary Table 1),run:Lestaurtinib_02624_R1,Plate:MR020
[16] = compound concentrations:100 nM and 1000 nM (sheet 'Lestaurtinib' of Supplementary Table 1),run:Lestaurtinib_02741_R2,Plate:MR023

Lestaurtinib was tested, and the potency estimated from few doses (STK4; [1]) was 34.5 nM, the potency estimated from few doses (STK4; [2]) was 42.5 nM and the potency estimated from few doses (STK4; [3]) was 38.1 nM. It also gave a potency estimated from few doses (STK4; [4]) of 33 nM, a potency estimated from few doses (STK4; compound concentrations:100 nM and 1000 nM (sheet 'Lestaurtinib' of Supplementary Table 1),run:Lestaurtinib_02487_R3,Plate:MR012) of 48 nM and a potency estimated from few doses (STK4; [5]) of 39.4 nM. For the same substance, the potency estimated from few doses (STK4; compound concentrations:100 nM and 1000 nM (sheet 'Lestaurtinib' of Supplementary Table 1),run:Lestaurtinib_02496_R3,Plate:MR013) was 36.6 nM, the potency estimated from few doses (STK4; compound concentrations:100 nM and 1000 nM (sheet 'Lestaurtinib' of Supplementary Table 1),run:Lestaurtinib_02566_R2,Plate:MR014) was 53.6 nM and the potency estimated from few doses (STK4; [6]) was 36.8 nM. The potency estimated from few doses (STK4; compound concentrations:100 nM and 1000 nM (sheet 'Lestaurtinib' of Supplementary Table 1),run:Lestaurtinib_02572_R2,Plate:MR015) was 38.4 nM, the potency estimated from few doses (STK4; compound concentrations:100 nM and 1000 nM (sheet 'Lestaurtinib' of Supplementary Table 1),run:Lestaurtinib_02572_R3,Plate:MR015) was 51.5 nM and the potency estimated from few doses (STK4; [7]) was 26.1 nM. The potency estimated from few doses (STK4; [8]) was 32.3 nM, the potency estimated from few doses (STK4; compound concentrations:100 nM and 1000 nM (sheet 'Lestaurtinib' of Supplementary Table 1),run:Lestaurtinib_02584_R2,Plate:MR017) was 37.7 nM and the potency estimated from few doses (STK4; [9]) was 39.7 nM. For the same substance, the potency estimated from few doses (STK4; [10]) was 47.3 nM, the potency estimated from few doses (STK4; [11]) was 41.1 nM and the potency estimated from few doses (STK4; [12]) was 51.2 nM. The potency estimated from few doses (STK4; [13]) was 38.6 nM, the potency estimated from few doses (STK4; [14]) was 55.6 nM and the potency estimated from few doses (STK4; [15]) was 48.3 nM. The potency estimated from few doses (STK4; compound concentrations:100 nM and 1000 nM (sheet 'Lestaurtinib' of Supplementary Table 1),run:Lestaurtinib_02724_R1,Plate:MR021) was 52.4 nM, the potency estimated from few doses (STK4; compound concentrations:100 nM and 1000 nM (sheet 'Lestaurtinib' of Supplementary Table 1),run:Lestaurtinib_02724_R2,Plate:MR021) was 41.4 nM and the potency estimated from few doses (STK4; compound concentrations:100 nM and 1000 nM (sheet 'Lestaurtinib' of Supplementary Table 1),run:Lestaurtinib_02724_R3,Plate:MR021) was 39.8 nM. It also gave a potency estimated from few doses (STK4; [16]) of 36.2 nM, a potency estimated from few doses (STK4; compound concentrations:100 nM and 1000 nM (sheet 'Lestaurtinib' of Supplementary Table 1),run:Lestaurtinib_02748_R2,Plate:MR024) of 31.7 nM and a potency estimated from few doses (STK4; compound concentrations:100 nM and 1000 nM (sheet 'Lestaurtinib' of Supplementary Table 1),run:Lestaurtinib_02748_R3,Plate:MR024) of 40.9 nM. The potency estimated from few doses (STK4; compound concentrations:100 nM and 1000 nM (sheet 'Lestaurtinib' of Supplementary Table 1),run:Lestaurtinib_02752_R1,Plate:MR025) was 51.5 nM, the potency estimated from few doses (STK4; compound concentrations:100 nM and 1000 nM (sheet 'Lestaurtinib' of Supplementary Table 1),run:Lestaurtinib_02752_R2,Plate:MR025) was 36.2 nM and the potency estimated from few doses (STK4; compound concentrations:100 nM and 1000 nM (sheet 'Lestaurtinib' of Supplementary Table 1),run:Lestaurtinib_02752_R3,Plate:MR025) was 35.9 nM. For the same substance, the potency estimated from few doses (STK4; compound concentrations:100 nM and 1000 nM (sheet 'Lestaurtinib' of Supplementary Table 1),run:Lestaurtinib_02766_R2,Plate:MR027) was 45.4 nM, the potency estimated from few doses (STK4; compound concentrations:100 nM and 1000 nM (sheet 'Lestaurtinib' of Supplementary Table 1),run:Lestaurtinib_02768_R1,Plate:MR028) was 43.2 nM and the potency estimated from few doses (STK4; compound concentrations:100 nM and 1000 nM (sheet 'Lestaurtinib' of Supplementary Table 1),run:Lestaurtinib_02795_R2,Plate:MR022) was 29.7 nM. It also gave a potency estimated from few doses (STK4; compound concentrations:100 nM and 1000 nM (sheet 'Lestaurtinib' of Supplementary Table 1),run:Lestaurtinib_02802_R1,Plate:MR029) of 34.7 nM, a potency estimated from few doses (STK4; compound concentrations:100 nM and 1000 nM (sheet 'Lestaurtinib' of Supplementary Table 1),run:Lestaurtinib_02896_R1,Plate:MR030) of 35.8 nM and a potency estimated from few doses (STK4; compound concentrations:100 nM and 1000 nM (sheet 'Lestaurtinib' of Supplementary Table 1),run:Lestaurtinib_03172_R1,Plate:MR031) of 30.6 nM. The potency estimated from few doses (STK4; compound concentrations:100 nM and 1000 nM (sheet 'Lestaurtinib' of Supplementary Table 1),run:Lestaurtinib_03172_R2,Plate:MR031) was 38.8 nM, the potency estimated from few doses (STK4; compound concentrations:100 nM and 1000 nM (sheet 'Lestaurtinib' of Supplementary Table 1),run:Lestaurtinib_03172_R3,Plate:MR031) was 35.2 nM and the potency estimated from few doses (STK4; compound concentrations:100 nM and 1000 nM (sheet 'Lestaurtinib' of Supplementary Table 1),run:Lestaurtinib_03252_R2,Plate:MR032) was 45.6 nM. For the same substance, the potency estimated from few doses (STK4; compound concentrations:100 nM and 1000 nM (sheet 'Lestaurtinib' of Supplementary Table 1),run:Lestaurtinib_03260_R1,Plate:MR033) was 38.2 nM, the potency estimated from few doses (STK4; compound concentrations:100 nM and 1000 nM (sheet 'Lestaurtinib' of Supplementary Table 1),run:Lestaurtinib_03260_R2,Plate:MR033) was 47.5 nM and the potency estimated from few doses (SYK; compound concentrations:100 nM and 1000 nM (sheet 'Lestaurtinib' of Supplementary Table 1),run:Lestaurtinib_02339_R1,Plate:MR001) was 511 nM. It also gave a potency estimated from few doses (SYK; compound concentrations:100 nM and 1000 nM (sheet 'Lestaurtinib' of Supplementary Table 1),run:Lestaurtinib_02364_R1,Plate:MR002) of 481 nM, a potency estimated from few doses (SYK; compound concentrations:100 nM and 1000 nM (sheet 'Lestaurtinib' of Supplementary Table 1),run:Lestaurtinib_02364_R3,Plate:MR002) of 486 nM and a potency estimated from few doses (SYK; compound concentrations:100 nM and 1000 nM (sheet 'Lestaurtinib' of Supplementary Table 1),run:Lestaurtinib_02367_R1,Plate:MR003) of 140 nM. For the same substance, the potency estimated from few doses (SYK; compound concentrations:100 nM and 1000 nM (sheet 'Lestaurtinib' of Supplementary Table 1),run:Lestaurtinib_02381_R1,Plate:MR004) was 206 nM, the potency estimated from few doses (SYK; compound concentrations:100 nM and 1000 nM (sheet 'Lestaurtinib' of Supplementary Table 1),run:Lestaurtinib_02381_R2,Plate:MR004) was 170 nM and the potency estimated from few doses (SYK; compound concentrations:100 nM and 1000 nM (sheet 'Lestaurtinib' of Supplementary Table 1),run:Lestaurtinib_02381_R3,Plate:MR004) was 440 nM. For the same substance, the potency estimated from few doses (SYK; compound concentrations:100 nM and 1000 nM (sheet 'Lestaurtinib' of Supplementary Table 1),run:Lestaurtinib_02407_R1,Plate:MR005) was 189 nM, the potency estimated from few doses (SYK; compound concentrations:100 nM and 1000 nM (sheet 'Lestaurtinib' of Supplementary Table 1),run:Lestaurtinib_02407_R2,Plate:MR005) was 134 nM and the potency estimated from few doses (SYK; compound concentrations:100 nM and 1000 nM (sheet 'Lestaurtinib' of Supplementary Table 1),run:Lestaurtinib_02407_R3,Plate:MR005) was 157 nM. It also gave a potency estimated from few doses (SYK; compound concentrations:100 nM and 1000 nM (sheet 'Lestaurtinib' of Supplementary Table 1),run:Lestaurtinib_02422_R2,Plate:MR006) of 507 nM, a potency estimated from few doses (SYK; compound concentrations:100 nM and 1000 nM (sheet 'Lestaurtinib' of Supplementary Table 1),run:Lestaurtinib_02422_R3,Plate:MR006) of 218 nM and a potency estimated from few doses (SYK; compound concentrations:100 nM and 1000 nM (sheet 'Lestaurtinib' of Supplementary Table 1),run:Lestaurtinib_02437_R2,Plate:MR007) of 500 nM. It also gave a potency estimated from few doses (SYK; compound concentrations:100 nM and 1000 nM (sheet 'Lestaurtinib' of Supplementary Table 1),run:Lestaurtinib_02438_R2,Plate:MR008) of 161 nM, a potency estimated from few doses (SYK; compound concentrations:100 nM and 1000 nM (sheet 'Lestaurtinib' of Supplementary Table 1),run:Lestaurtinib_02443_R1,Plate:MR009) of 437 nM and a potency estimated from few doses (SYK; compound concentrations:100 nM and 1000 nM (sheet 'Lestaurtinib' of Supplementary Table 1),run:Lestaurtinib_02473_R1,Plate:MR010) of 478 nM. It also gave a potency estimated from few doses (SYK; compound concentrations:100 nM and 1000 nM (sheet 'Lestaurtinib' of Supplementary Table 1),run:Lestaurtinib_02473_R2,Plate:MR010) of 446 nM, a potency estimated from few doses (SYK; compound concentrations:100 nM and 1000 nM (sheet 'Lestaurtinib' of Supplementary Table 1),run:Lestaurtinib_02473_R3,Plate:MR010) of 416 nM and a potency estimated from few doses (SYK; [1]) of 523 nM. It also gave a potency estimated from few doses (SYK; [2]) of 462 nM, a potency estimated from few doses (SYK; [3]) of 432 nM and a potency estimated from few doses (SYK; [4]) of 598 nM. For the same substance, the potency estimated from few doses (SYK; compound concentrations:100 nM and 1000 nM (sheet 'Lestaurtinib' of Supplementary Table 1),run:Lestaurtinib_02487_R2,Plate:MR012) was 495 nM, the potency estimated from few doses (SYK; [5]) was 515 nM and the potency estimated from few doses (SYK; compound concentrations:100 nM and 1000 nM (sheet 'Lestaurtinib' of Supplementary Table 1),run:Lestaurtinib_02496_R2,Plate:MR013) was 579 nM. For the same substance, the potency estimated from few doses (SYK; compound concentrations:100 nM and 1000 nM (sheet 'Lestaurtinib' of Supplementary Table 1),run:Lestaurtinib_02566_R1,Plate:MR014) was 297 nM, the potency estimated from few doses (SYK; [6]) was 134 nM and the potency estimated from few doses (SYK; compound concentrations:100 nM and 1000 nM (sheet 'Lestaurtinib' of Supplementary Table 1),run:Lestaurtinib_02577_R1,Plate:MR016) was 260 nM. The potency estimated from few doses (SYK; [7]) was 149 nM, the potency estimated from few doses (SYK; [8]) was 473 nM and the potency estimated from few doses (SYK; [9]) was 401 nM. It also gave a potency estimated from few doses (SYK; [10]) of 420 nM, a potency estimated from few doses (SYK; [11]) of 553 nM and a potency estimated from few doses (SYK; [12]) of 462 nM. For the same substance, the potency estimated from few doses (SYK; [13]) was 388 nM, the potency estimated from few doses (SYK; [14]) was 511 nM and the potency estimated from few doses (SYK; compound concentrations:100 nM and 1000 nM (sheet 'Lestaurtinib' of Supplementary Table 1),run:Lestaurtinib_02606_R3,Plate:MR019) was 488 nM. For the same substance, the potency estimated from few doses (SYK; [15]) was 402 nM, the potency estimated from few doses (SYK; compound concentrations:100 nM and 1000 nM (sheet 'Lestaurtinib' of Supplementary Table 1),run:Lestaurtinib_02624_R2,Plate:MR020) was 440 nM and the potency estimated from few doses (SYK; compound concentrations:100 nM and 1000 nM (sheet 'Lestaurtinib' of Supplementary Table 1),run:Lestaurtinib_02624_R3,Plate:MR020) was 215 nM. For the same substance, the potency estimated from few doses (SYK; compound concentrations:100 nM and 1000 nM (sheet 'Lestaurtinib' of Supplementary Table 1),run:Lestaurtinib_02741_R1,Plate:MR023) was 395 nM, the potency estimated from few doses (SYK; [16]) was 396 nM and the potency estimated from few doses (SYK; compound concentrations:100 nM and 1000 nM (sheet 'Lestaurtinib' of Supplementary Table 1),run:Lestaurtinib_02741_R3,Plate:MR023) was 236 nM.
